SKKanGAS inh: S. pyogenes SKKanGAS growth inhibitors in kanamycin, primary screen, streptokinase expression inhibitor project, SKKanGAS strain, BacTiter-Glo luminescence; inhibition, % at 7.5 µM; 6 h; 300,000 tested, 1.3% active; AID 1662, 2009;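 active = mean replicate score, as percent of positive control median, at least 50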;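 also: strain carries kanamycin resistance gene driven by streptokinase promoter and grows in 40 µg/ml kanamycin; loss of luminescence reflects streptokinase promoter inhibition or plain growth inhibition; 0% = median of DMSO wells and 100% = positive control at its reference dose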
tim10-1 inh: growth inhibitors of tim10-1 mutant yeast, primary screen, luminescence, uHTS; S. cerevisiae tim10-1 ts strain growth, BacTiter-Glo, 24 h; inhibition, % at 20 µM; 330,000 tested, 2.2% active;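 active = inhibition of at least 40%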;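 also: mutant grown at 25 °C; 0% = DMSO wells with yeast and 100% = wells holding no yeast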
NALP1 yeast inh: NALP1 inflammasome inhibitors in reconstituted yeast, colorimetric, S. cerevisiae, triplicate retest; S. cerevisiae NALP1/ASC/caspase-1 growth, X-gal OD620, 72 h; inhibition, % at 10 µM; 280,000 tested, 0.61% active; in the data active = inhibition mostly above about 24%, no sharp cut-off; inactive = mostly below about 32%
NALP3 yeast inh: NALP3 inflammasome inhibitors in reconstituted yeast, primary screen, luminescence, uHTS | Yeast reconstituted NLRP3/ASC/caspase-1, beta-gal luminescence, 24 h | inhibition, % at 10 µM | 330,000 tested, 0.39% active;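 active = inhibition of 50% or more; inactive = inhibition below 50%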;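 also: plate controls were induced DMSO wells for no effect and uninduced yeast grown without galactose for full effect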
tim23-1 inh: growth inhibitors of tim23-1 mutant yeast, primary screen, luminescence, uHTS; inhibition, % at 20 µM; 330,000 tested, 1.3% active; S. cerevisiae tim23-1 growth, BacTiter-Glo luminescence, 24 h;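 active = growth inhibition of the mutant yeast at or above 50%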;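 also: temperature-sensitive mutant grown at 25 °C; plate controls were DMSO-treated mutant yeast for no effect and medium wells lacking yeast for full effect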
TIM10 inh: growth inhibitors of isogenic TIM10 control yeast, primary screen, counter-screen for tim10-1 yeast inhibitor project, luminescence, uHTS. inhibition, % at 10 µM. S. cerevisiae TIM10 strain growth, BacTiter-Glo luminescence, 24 h. AID 463195, 2010. 330,000 tested, 1.4% active;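 active = inhibition of 40% or more at the single tested concentration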;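 also: wild-type TIM10 isogenic control strain grown at permissive 25 °C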
tim10-1 confirm: growth inhibitors of tim10-1 mutant yeast, confirmation, single concentration, luminescence, S. cerevisiae. shares compounds with tim10-1 inh. S. cerevisiae tim10-1 ts strain growth, BacTiter-Glo, 24 h. inhibition, % at 20 µM. 7,400 tested, 56% active;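 active = inhibition of yeast growth at or above a set limit in either of two repeat tests at 20 µM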;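 also: tim10-1 mutant grown at permissive 25 °C to find synthetic lethal compounds; 0% = DMSO yeast wells and 100% = medium wells without yeast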
TIM10 conf: growth inhibitors of wild-type TIM10 yeast, confirmation, counter-screen for tim10-1 synthetic lethality project, single concentration, luminescence, S. cerevisiae | shares compounds with TIM10 inh | S. cerevisiae tim10 strain growth, BacTiter-Glo luminescence, 24 h | inhibition, % at 10 µM | 4,600 tested, 63% active | AID 463215, 2010;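 active = inhibition of yeast growth at or above a set limit in either of two replicates at 10 µM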;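 also: this counterscreen used the strain with wild-type TIM10; 0% = yeast with DMSO and 100% = medium wells lacking yeast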
* = called active by the depositor; ? = inconclusive; · = no result shown. The list is not random: actives were taken first. Their share in the collection is about 4.9%.

SMILES	SKKanGAS inh	tim10-1 inh	NALP1 yeast inh	NALP3 yeast inh	tim23-1 inh	TIM10 inh	tim10-1 confirm	TIM10 conf
CCCC(=O)Nc1ccc(C(=O)NNC(=S)NC(=O)c2cccs2)cc1	33.4	-7.5	5.2	25.1	7.7	17.9	·	·
CCC(C)[C@H](NC(=O)[C@@H]1Cc2c([nH]c3ccccc23)C2c3ccccc3C(=O)N21)C(=O)N1CCC[C@@H]1C(=O)O (stereo not given in full)	11.7	10.6	6.3	10.6	13.9	4.5	·	·
COc1ccc(C2=[N+](C)CCn3cccc32)c(OC)c1	2.9	-6.7	28.2	2.8	-13.3	-0.7	·	·
CCc1c(C)nc2cc(-c3cc(OC)cc(OC)c3)nn2c1N1CCCC1	18.3	-2.5	-10.2	21.3	36.3	29.5	·	·
COc1nnc(-c2ccc(N3CCOCC3)c(NC(=O)c3ccccc3)c2)c2ccccc12	3.1	28.0	2.2	2.5	42.0	40.1*	·	24.0
CCN1C(=O)/C(=C/N(C(C)=O)c2ccccc2)N(c2ccccc2)C1=S	3.7	44.7*	13.2	45.7	29.4	49.5*	42.2*	-38.9
CC1CCCCN1S(=O)(=O)c1ccc(C(=O)N(CCCN(C)C)c2nc3ccc(Br)cc3s2)cc1 (stereo not given)	15.4	16.4	12.6	10.0	11.5	40.0	·	22.9
Cc1ccc2c(c1)nnn2C1CCN(C(=O)C23CC4CC(CC(C4)C2)C3)CC1	1.1	59.5*	-2.3	-15.1	43.6	42.3*	40.5*	37.8*
Cc1cccc(OCC(=O)Nc2ccc(S(=O)(=O)N3CCCC3)cc2)c1	2.6	43.5*	10.6	2.2	25.5	44.8*	36.7*	46.9*
CCCC(=O)NC(=S)Nc1cccc(Cl)c1N1CCCCC1	100.9*	43.5*	·	-30.3	41.8	50.0*	27.6	36.2*
COc1ccc(C)cc1NC(=O)c1cc2ccccc2o1	-1.6	6.2	4.3	18.4	-12.8	2.7	·	·
CC1C/C(=N\NC(=S)NCc2ccccc2)CC(C)(C)C1 (stereo not given)	?	58.1*	-1.8	0.9	48.1	54.0*	47.9*	45.1*
Clc1ccc(OCCn2cnc3ccccc32)cc1	4.5	27.4	9.3	49.0	32.8	10.1	·	·
COc1ccc(NC(=O)CC2CC3CCC2C3)cc1S(=O)(=O)N1CCOCC1 (stereo not given)	·	-6.9	·	17.8	9.6	-12.0	·	·
CC1=NCCN1S(=O)(=O)c1cc([N+](=O)[O-])ccc1Cl	3.0	3.8	4.5	28.0	9.0	3.3	·	·
CCOc1ccc(NC(=O)CN2C(=O)NC(C)(c3ccc(OC(F)F)cc3)C2=O)cc1 (stereo not given)	3.4	4.2	7.2	-22.0	8.3	-7.8	·	·
NS(=O)(=O)c1cccc(NC(=O)Nc2ccccc2)c1	1.1	10.7	·	22.8	4.7	-10.1	·	·
O=c1oc(Nc2cccc(F)c2)nc2ccccc12	11.6	15.5	16.7	2.0	26.0	20.7	·	·
CN1CCc2c(OCC(=O)N3N=C(c4cccs4)CC3c3ccc(F)cc3)cccc2C1=O (stereo not given)	-12.9	29.7	35.7	2.1	43.2	40.0	·	-26.1
CCCC(=O)Nc1ccc(C(N)=O)cc1	4.6	19.7	11.2	-4.5	7.4	-8.6	·	·
O=C(Nc1ccc2c(c1)OCO2)C1CCCN(c2nc3ccccc3s2)C1 (stereo not given)	5.8	48.0*	-0.5	6.3	44.7	44.7*	35.5*	37.8*
COc1cc(/C=N/N(C)c2ccccc2)cc(Cl)c1O	14.0	47.7*	0.7	0.7	38.2	40.4*	16.0	20.1
COc1ccc(C(=O)Nc2ccc(S(=O)(=O)N3CCCCC3)cc2)cc1OC	4.0	48.9*	11.3	5.6	-4.4	60.3*	33.4*	-20.6
Cc1cc(N/N=C/c2ccccc2O)nc(-c2ccccc2O)n1	60.4*	50.5*	23.7	21.6	31.9	40.8*	32.0*	4.3
Cc1ccc(C)n1N1C(=O)/C(=C\c2ccc(Cl)cc2)SC1=S	-2.8	69.2*	2.8	-4.3	6.7	63.2*	61.0*	63.5*
SMILES	SKKanGAS inh	tim10-1 inh	NALP1 yeast inh	NALP3 yeast inh	tim23-1 inh	TIM10 inh	tim10-1 confirm	TIM10 conf
O=C1CC(N2CCC(c3nc4ccccc4o3)CC2)C(=O)N1c1cc(Cl)cc(Cl)c1 (stereo not given)	13.7	40.8*	-17.6	17.4	32.6	40.5*	11.8	21.6
COC(=O)C1CCN(C(=O)c2sc3nc(-c4ccccc4)cn3c2C)CC1	-3.1	48.2*	-7.4	12.2	39.9	43.5*	38.3*	26.5
CCOC(=O)N1CCN(C(=O)c2sc3nc(-c4ccc(F)cc4)cn3c2C)CC1	-3.2	56.3*	-1.7	15.1	21.4	43.1*	38.2*	39.8*
NNc1nc2c(-c3ccc(F)cc3)nnn2c2ccccc12	8.8	46.0*	4.4	8.7	25.6	74.2*	55.5*	72.9*
Cc1ccc(S(=O)(=O)NCc2ccccc2C)cc1	3.2	6.5	13.2	11.0	25.3	-10.8	·	·
COc1ccc(-c2nncnn2)cc1	20.6	84.1*	7.9	-3.4	42.5	88.8*	78.8*	20.9
CC/C(=N\NC(=S)Nc1cccc(C)c1)c1ccccc1	61.6*	59.9*	-2.3	44.3	41.6	47.6*	38.7*	53.5*
O=C(NC12CC3CC(CC(C3)C1)C2)c1ccc(-c2cccc(Cl)c2)o1	9.1	47.3*	23.9	19.6	47.3	46.7*	35.6*	-17.5
CCCCOc1ccc(CONS(=O)(=O)c2ccc(NC(C)=O)cc2)cc1Cl	3.7	55.3*	11.9	31.3	13.6	62.4*	47.0*	48.1*
CC(C)[C@H](NS(=O)(=O)c1ccccc1)C(=O)OCC(=O)NC(=O)NC1CCCCC1	·	-3.4	·	5.9	10.7	-6.7	·	·
CCOc1ccc(CC(=O)Nc2sc(Cc3ccccc3)cc2C(N)=O)cc1OCC	1.5	3.1	-11.5	-15.3	10.7	-6.2	·	·
Cc1cnc(C(=O)OCC(=O)Nc2ccccc2-c2ccccc2)cn1	·	33.1	·	1.2	0.9	7.5	·	·
CCc1nc(SCC(=O)NCc2ccccc2)c2c(=O)n(C)c(=O)n(C)c2n1	-0.1	0.4	32.5	13.7	-0.1	-10.3	·	·

Screening data (PubChem)
